# Data as given in the supplement of paper PMC6555819.
# Experiments:
# Test in all cases: PBM binding z-score (relative to random genomic background probes); higher = stronger binding; sequences stand for … in GC…GCGATTGACAGCGTAGAATGAAGG
# [1] = tested on: FXR:RXRa (NR concentration 270 nM, RXRa partner concentration 90 nM)
# How it was run: (§1)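 Antibodies against each partner of ligand-free nuclear receptor dimers (one per run) detected binding on custom Agilent 4×180K protein-binding microarrays after 1 h incubation. The double-stranded probes had 34-nt variable regions carrying direct-repeat seeds, single-nucleotide variants, half-site ablations and random human genomic background sequences. Binding z-scores, from regression-normalized fluorescence, use the random background probes as reference.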
# [2] = tested on: LXRa:RXRa (NR concentration 270 nM, RXRa partner concentration 90 nM)
# How it was run: as §1
# [3] = tested on: LXRa homodimer (NR concentration 270 nM)
# How it was run: as §1
# [4] = tested on: LXRb:RXRa (NR concentration 270 nM, RXRa partner concentration 90 nM)
# How it was run: as §1
# [5] = tested on: LXRb homodimer (NR concentration 270 nM)
# How it was run: as §1
# [6] = tested on: PPARa:RXRa (NR concentration 270 nM, RXRa partner concentration 90 nM)
# How it was run: as §1
# [7] = tested on: PPARg:RXRa (NR concentration 180 nM, RXRa partner concentration 90 nM)
# How it was run: as §1
# [8] = tested on: PPARg:RXRa 270nM:90nM, anti-RXR (NR concentration 270 nM, RXRa partner concentration 90 nM)
# How it was run: as §1
# [9] = tested on: PPARg:RXRa 30nM:10nM, anti-RXR (NR concentration 30 nM, RXRa partner concentration 10 nM)
# How it was run: as §1
# [10] = tested on: PPARg:RXRa 90nM:30nM, anti-RXR (NR concentration 90 nM, RXRa partner concentration 30 nM)
# How it was run: as §1
# [11] = tested on: PPARg:RXRa DBDmut IVT, anti-RXR (DBD mutation: RXRa K156A/R161A, NR concentration 270 nM, RXRa partner concentration 90 nM)
# How it was run: as §1
# [12] = tested on: PPARg:RXRa IVT, anti-PPARg (NR concentration 270 nM, RXRa partner concentration 90 nM)
# How it was run: as §1
# [13] = tested on: PPARg DBDmut:RXRa IVT, anti-PPARg (DBD mutation: PPARg1 K132A/R137A, NR concentration 270 nM, RXRa partner concentration 90 nM)
# How it was run: as §1
# [14] = tested on: PPARg DBDmut IVT, anti-PPARg (DBD mutation: PPARg1 K132A/R137A, NR concentration 270 nM)
# How it was run: as §1
# [15] = tested on: PPARg homodimer (NR concentration 180 nM)
# How it was run: as §1
# [16] = tested on: PXR:RXRa (NR concentration 270 nM, RXRa partner concentration 90 nM)
# How it was run: as §1
# [17] = tested on: PXR homodimer (NR concentration 270 nM)
# How it was run: as §1
# [18] = tested on: RARa:RXR (NR concentration 270 nM, RXRa partner concentration 90 nM)
# How it was run: as §1
# [19] = tested on: RARa homodimer (NR concentration 270 nM)
# How it was run: as §1
# [20] = tested on: RARb:RXRa (NR concentration 270 nM, RXRa partner concentration 90 nM)
# How it was run: as §1
Sequence,PBM binding z-score [1],PBM binding z-score [2],PBM binding z-score [3],PBM binding z-score [4],PBM binding z-score [5],PBM binding z-score [6],PBM binding z-score [7],PBM binding z-score [8],PBM binding z-score [9],PBM binding z-score [10],PBM binding z-score [11],PBM binding z-score [12],PBM binding z-score [13],PBM binding z-score [14],PBM binding z-score [15],PBM binding z-score [16],PBM binding z-score [17],PBM binding z-score [18],PBM binding z-score [19],PBM binding z-score [20]
CGTCCAAGGTCTGCAGGTCAGTGAAAGCGACGTG,0.149,0.12,-0.428,0.0193,-1.21,0.759,-0.32,0.0368,-0.45,-0.257,0.404,0.652,-0.578,-0.887,0.2,0.243,-0.548,0.466,-0.728,2.16
GCATATAGGTAATACAAGGTGAAATTCCGATTGT,1.74,2.2,0.342,0.712,-0.117,1.67,1.51,0.952,0.515,0.795,3.71,2.81,0.826,1.54,0.323,0.55,0.0431,1.17,0.97,0.349
GCTCGGAGGACAATGTCAGAGCTTTGTCCGTAGA,-0.623,-0.613,-0.612,-0.519,-0.999,-0.586,-0.765,-0.898,-1.25,-1.01,-0.596,-0.513,-1.4,-0.198,-1.02,-0.494,-0.648,-0.772,-1.31,0.788
TCTGCTAGGTCGACGATGGTCAGCTAATCTGCTA,-0.0207,0.0577,-1.03,-0.332,-1.02,0.202,-0.26,0.642,1.2,0.698,1.12,0.905,-0.448,-0.108,-1.39,-0.185,-1.16,0.0229,-1.42,1.16
GATACAGGGTCAAGGCCGGAGTACGCGTATTGAT,6.13,4.13,0.0137,3.51,-0.495,5.66,5.78,5.32,1.81,3.85,2.69,3.81,-0.0401,0.122,1.8,3.56,0.0329,4.01,0.567,4.55
CAAACTAGGTCAAAGGTCGAAGTCGAGCCAACCA,7.06,5.62,1.41,4.93,0.909,7.28,13.9,11.2,14.3,13.6,8.87,9.27,5.32,3.95,3.95,5.77,0.27,8.46,0.524,4.71
TCTATTAGTTTATTAGGGCAACCGAAACAGCGGA,1.14,0.997,1.69,1.25,2.21,2.4,1.56,3.07,3.87,3.33,4.65,4.46,2.16,2.42,1.44,1.07,1.21,0.944,1.74,1.57
ATCGAAAGGTCGAGGTGAGTACAGAGAAAGGGAA,4.22,3.51,0.276,2.53,0.653,4.64,3.5,3.96,1.38,2.61,0.64,2.65,1.01,0.9,1.64,3.27,0.251,3.11,1.29,4.14
GCAGACAGGTGAAACGCAGGTAACGCAGGGTGGC,-0.151,-0.229,-0.631,-0.357,-1.09,0.749,0.665,-0.038,-0.74,-0.0828,0.691,0.737,-0.603,-0.805,-0.678,-0.552,-0.857,0.395,-0.862,0.76
TCTAGTTCGTCAAAGGTCACACACTCGAAATGCG,6.15,6.02,4.48,5.55,1.9,5.99,5.62,6.47,5.73,6.28,2.89,3.87,2.7,1.85,3.82,6.15,2.25,6.52,3.27,5.24
AGTCAAAGTTCCCTAGGTAACGTAAGATTCAGCT,-0.33,-0.385,-0.0977,-0.4,-0.222,-0.259,0.281,0.455,0.0394,-0.0115,-0.23,0.612,-0.729,0.358,-0.325,0.00195,-0.697,-0.125,-0.463,0.687
ACTTACGGGTCAACGAGGTTATAGGACGCGTATA,5.95,5.07,0.89,4.43,0.538,5.78,5.7,5.53,2.04,4.25,3.03,4.18,1.47,0.791,2,5.08,2.36,5,1.18,4.41
AGAATGAGGTTATACGTTGATCAGGGAAGAAAGT,2.25,1.89,0.234,1.66,0.0742,3.37,2.03,2.34,1.01,1.78,2.33,2.33,1.31,1.24,1.05,1.18,0.411,1.69,0.556,1.44
ATACCAAGGTGCTCGTGAGGTCGTTGATACTAAC,0.689,0.535,0.19,0.834,-0.238,0.836,0.126,-0.218,-0.413,-0.131,-0.245,0.0535,0.246,0.215,0.541,2.27,0.582,1.85,-0.377,0.57
TCGAGTAGGTTACCAGTGGGGCATTCAGCTTTCT,-0.0125,1.19,-0.24,0.725,-0.623,1.16,0.278,1.36,1.05,1.36,3.82,3.43,-0.827,-0.418,0.236,-0.206,-0.913,0.372,-1.02,0.865
CCAGACAGGTGTAAGGTAACTCAGTCTGGTACGC,-0.0338,-0.35,-0.126,-0.421,-0.449,0.0692,0.41,0.842,-0.246,0.409,-0.423,-0.31,-0.287,-0.728,0.365,-0.318,-0.0688,-0.0779,-0.14,-0.403
GCTATTAGTTGATAGGGCAACCGAATGATTCTCG,0.0649,-0.305,-0.0602,-0.111,-0.693,0.29,0.713,1.48,0.376,0.928,0.375,0.394,-0.22,-0.757,0.294,-0.353,-0.032,0.0949,0.352,0.561
TCTTGTTGATCAGCAGGTTAAGAAAGCTGGCCAA,0.582,0.423,-0.308,0.784,-0.493,0.727,-0.682,1.17,2.56,1.66,1.56,0.0637,-0.302,-0.327,-0.0408,0.332,-0.115,0.447,-0.41,0.288
ACTTACGGGTCAACGAGGTTATAGCGCGCGTATA,6.93,5.04,0.711,4.5,0.647,5.73,5.68,5.59,2.17,4.49,3.58,4.21,0.78,1.28,2.15,5.22,3.53,5.29,0.581,4.29
CCGACTGGGGCCAGGTTACCATAACGCACAGCCA,0.0157,-0.087,-0.139,0.152,-0.749,0.188,0.629,0.301,-0.675,-0.256,-0.238,-0.22,-1.52,-1.47,0.249,-0.136,-0.0661,0.176,-0.0137,0.996
TCATATAGGTAAACAGGTGAATGTCCGTAAGTTA,0.832,1.18,1.02,0.963,0.0472,2.02,2.31,3.18,3.86,3.58,4.88,4.45,1.34,1.04,1.16,0.702,0.0773,1.09,0.858,0.708
CTCGAAAGATCGGTTGAGGTGAGTATACGGATAA,0.238,-0.622,-0.531,-0.146,-0.43,0.0167,-0.0366,-0.226,-0.244,-0.262,-0.303,0.165,0.37,0.142,-0.353,-0.0362,-0.0981,0.657,-0.222,0.00694
ATCGAAAGGTCGAGGCGAGTATAGAGAAAGGGAA,3.71,3.01,-0.542,2.24,0.308,4.47,2.71,2.86,0.749,1.52,0.108,1.14,0.481,0.208,0.98,2.11,0.0659,2.71,0.203,3.86
GGAAGGAGGGCAAAGTTGATAGCATCTGTCGACG,1.43,1.38,0.21,1.88,1.01,4.14,7.61,7.29,7.65,8.18,4.12,4.58,0.789,0.418,1.64,1.3,1.62,1.57,1.19,2.31
CAAACTAGGTCCAGGTCAAAGTCGGTTTGTGCCA,2.21,2.36,1.47,1.98,0.0545,3.29,2.6,3.28,0.928,2.59,3.43,3.67,0.261,-0.192,1.29,2.57,0.685,2.22,0.417,2.9
ATCTCTAGGTAACAAGTCCAGTGAAAGAGAGGAC,0.652,0.256,0.362,0.148,0.685,0.632,1.2,1.71,0.317,1.45,3.01,2.6,0.767,1.29,0.367,0.433,0.215,0.195,0.924,0.473
GCGACTGGGGCAAAGCACGTTACCATAAGGTTGG,-0.454,-0.482,-0.763,-0.305,-0.971,0.875,1.7,2.21,0.24,1.62,4.44,3.18,0.131,-0.127,0.0548,-0.54,-0.386,-0.0632,-0.156,0.573
AGTCAAAGTTCATCTAGTTAACGTAAGATATGCT,6.78,6.1,5.42,3.68,2.06,4.77,6.49,5.96,3.55,5.46,0.113,2.78,1.61,1.25,3.6,5.26,9.11,3.45,2.15,4.85
CGTCCAAGGTCAATGCTAGGTCAATGAAAGCATT,6.8,5.82,3.63,4.64,1.53,5.09,4.43,4.97,1.54,3.64,2.82,4.3,0.467,0.337,5.41,5.09,1.55,5.61,1.61,5.25
